# Experimental data: the supplement of paper PMC3334620
# In all, about 33,000 sequences were measured (“E-score (-0.5 to 0.5)”: median about -0.0059, highest 2% from about 0.26 on). The list comes from a sample in which the highest values are over-represented; it also holds similar and randomly drawn sequences.
# Biological target: T1, Cin5 (UniProt P40917)
# T1 sequence: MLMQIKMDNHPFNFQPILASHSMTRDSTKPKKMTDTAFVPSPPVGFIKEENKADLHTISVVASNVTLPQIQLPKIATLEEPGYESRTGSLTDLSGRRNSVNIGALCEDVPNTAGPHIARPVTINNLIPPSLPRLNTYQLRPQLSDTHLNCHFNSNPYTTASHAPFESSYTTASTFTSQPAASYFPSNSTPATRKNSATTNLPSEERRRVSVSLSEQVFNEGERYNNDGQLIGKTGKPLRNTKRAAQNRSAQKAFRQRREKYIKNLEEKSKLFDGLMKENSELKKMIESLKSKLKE
# Test: PBM E-score (8-mer binding enrichment) (E-score (-0.5 to 0.5)); higher = stronger / more preferred TF binding
# Details: protein concentration: 100 nM; construct: GST-full length
# Description: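 Universal 'all 10-mer' protein binding microarrays (Agilent AMADID 015681) probed with GST-tagged S. cerevisiae TFs (full-length or DBD) made by in vitro transcription/translation (PURExpress), about 100-200 nM. Bound TF was detected with fluorescent anti-GST. Each ungapped 8-mer (which stands for itself and its reverse complement) is scored by the PBM enrichment score (E-score), a modified Wilcoxon-Mann-Whitney statistic from -0.5 to +0.5, computed with the Universal PBM Analysis Suite. Scale: above 0.35 generally sequence-specific binding.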
row,Sequence,PBM E-score
1,CGAAGACA,-0.0454
2,GACATTAA,0.0285
3,TTAGATAA,0.32
4,TCCCTTAA,-0.186
5,CACAGCAG,0.0514
6,ACCGCGCA,0.151
7,CCACCGTA,-0.049
8,ACCTATTA,0.267
9,ATTACAGG,0.244
10,ATGCTTCA,0.0559
11,CCCCGGGC,-0.282
12,CAATAATG,0.0624
13,ATCAATTG,0.232
14,ATTTATTA,0.306
15,ACAATTAT,0.205
16,TAACATGA,0.071
17,AATACAAG,0.294
18,CTCGCTTA,0.346
19,GCAAGCAA,0.00274
20,AGGACCCG,-0.169
21,AGCTCATG,-0.0196
22,CCGTAATC,0.329
23,CTTTAATA,0.122
24,CTAAGTAA,0.0623
25,AAATTATT,0.183

row,Sequence,PBM E-score
1,AGCTTCGG,-0.187
2,ACCTTACG,0.0253
3,ACTGTAAG,0.143
4,ACATAAAA,0.22
5,ATCCCTAA,-0.19
6,AATAATAC,0.181
7,CTGTGACC,0.0399
8,ACCTTACA,-0.0412
9,CCCAGTAA,0.0641
10,ATATCGAC,0.249
11,CACACACG,-0.0573
12,CTCAGATC,0.0619
13,CCTGATTA,0.252
14,AATATTTC,0.18
15,CTAAAGTA,-0.0582
16,GCCCAGTA,-0.0745
17,ACTAAACC,-0.0367
18,CTGCTTAA,0.00628
19,GACATAAC,0.276
20,ATCGTAAT,0.385
21,AAATAATG,0.21
22,CAGTTACC,-0.0935
23,CGAGATTA,0.244
24,AATAGATA,0.269
25,CTGATGTC,0.184

row,Sequence,PBM E-score
1,AGCTTACC,0.226
2,ACTCTGGG,-0.0166
3,CCTAATAC,0.113
4,CTTACACA,0.259
5,ATCATTAA,0.221
6,ACGGGCAT,-0.0832
7,CTTACATC,0.213
8,AACCCTGC,-0.0766
9,AAGTTGTG,0.265
10,CCGGCGTC,-0.0574
11,ACATAACT,0.197
12,GTACTAAA,0.0965
13,CTAAGCCA,-0.074
14,ACTAAGCG,0.149
15,CACGATAG,0.139
16,ATACAAAT,0.22
17,CGGGTGTC,-0.00474
18,AGCTGATA,0.0998
19,GCCTTACA,-0.253
20,GGACACCC,-0.226
21,AAGTAACA,0.316
22,GATTTCGC,0.262
23,AGGATCGC,-0.0224
24,ATGCGCAC,0.0881
25,AAGTATTA,0.0531

row,Sequence,PBM E-score
1,AACAATAC,0.187
2,AGTGCCCA,0.0274
3,TAAGCTGA,0.267
4,ACGGCAAT,0.273
5,GGAAGTCA,0.0165
6,ACGGTGCA,-0.139
7,GTCACAAA,-0.0564
8,GCGTATTA,0.0794
9,ACTACTAT,0.26
10,AGTGCCGC,-0.124
11,CATATTAG,0.16
12,AACATAAC,0.223
13,TATGTCAA,0.294
14,GAACTGGC,-0.125
15,TCGCAAAA,0.156
16,AATTACAC,0.0804
17,AACAAAAA,0.209
18,GGCGGAAA,0.088
19,AGATGATC,0.119
20,GGCAAAAA,0.202
21,TTACTAAA,0.266
22,AAAATCCT,-0.223
23,AAAGATAT,0.3
24,CAAGCACG,-0.0414
25,CGGAGGAG,-0.182

row,Sequence,PBM E-score
1,GGTATAAA,0.154
2,GACTAGAC,-0.179
3,ACTATTCC,0.0567
4,AGGTAATG,0.124
5,TAAAAATA,0.152
6,CTAAGCGA,0.0261
7,AGTCAACT,-0.157
8,AATATTAG,0.215
9,TCGATTAA,0.267
10,AACATGTC,0.0503
11,GGACGTCA,0.0529
12,CCGCCGAC,-0.119
13,ACAACCAG,-0.00422
14,GCATATGA,0.197
15,AATATTCC,0.289
16,ACAGCTTG,0.11
17,CGGAACAC,0.177
18,ATATCATA,0.288
19,ACTCGCGA,0.214
20,CTACGAGC,-0.108
21,CCTCGCCC,0.0221
22,AATGTAAG,0.319
23,ACGAGTCA,-0.257
24,AAACATGA,0.131
25,TACTCCTA,0.066

row,Sequence,PBM E-score
1,ACCAATTA,0.266
2,AGCCAGTA,-0.0197
3,TAGATCGA,0.0888
4,CTTACCAC,0.0364
5,GGTATTAA,0.064
6,AACAATAA,0.257
7,CATCCCGA,0.0504
8,GCTATTAC,0.0669
9,CGATATTA,0.355
10,TGGTCGAA,-0.242
11,GGGACATA,0.0818
12,TACGCCCA,0.0142
13,TCCCAGAA,-0.129
14,AAGGTCGA,0.146
15,GGTGAACC,-0.108
16,CTTATACA,0.0656
17,GAACGTCA,-0.161
18,ATAATTTG,0.208
19,GAACAAAC,0.226
20,GTTATAAA,0.198
21,ATAGACGC,0.122
22,ATTATTTC,0.3
23,ATCTGGGC,-0.0822
24,ATAAGCAG,0.33
25,GCGATCTA,0.068

row,Sequence,PBM E-score
1,ATAATACC,0.258
2,CAACACTC,0.105
3,AATGCAAG,0.00342
4,CGCCTCTC,-0.34
5,ACATGGTG,0.0908
6,CAATTGGC,0.165
7,GGGCTAGA,-0.149
8,ACTAATAT,0.234
9,CGCGATTA,0.263
10,CGGTTGCA,-0.146
11,CAATCTCG,0.0199
12,GCACTGAA,-0.0379
13,GGCTCTAA,0.0226
14,AACCCTTA,0.168
15,TAATTACA,0.259
16,CAACTATC,0.0334
17,GAACAGAC,0.0587
18,CTGTAAGA,-0.00022
19,GATAACAA,0.1
20,ATATCTCA,0.277
21,CAAGGGTG,-0.166
22,ATATATAC,0.316
